Measurements from PubChem BioAssay.
Where “and” joins values, the source holds several entries; their conditions need not be identical. Identical values can stand only once. Calls of active or inactive are those of the source.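 Rule for the calls, unless noted: active = compounds whose cell count with miR-34 switched on is under 0.7 times the count with it off; inactive = the rest.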

How the values were obtained:
[1] = P. berghei load reduction in hepatocytes – cell-based, HepG2, luciferase luminescence, HepG2 viability, primary screen (AID 624349; in the data active = parasite load remaining mostly below about 12%, no sharp cut-off; inactive = mostly above about 10%;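 note: 100% = mean of DMSO negative control wells on the same plate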); settings: P. berghei liver stage in HepG2, luciferase luminescence, concentration not given here; parasite load remaining: stronger effect = lower value; viability: measured here: HepG2 viability without parasites
[2] = viability loss with induced miR-34 in A549 – imaging, A549 dox-inducible miR-34, nuclei and caspase counts, primary screen (AID 1347080); settings: A549 miR-34 inducible, Hoechst nuclei count, 48 h
[3] = MELAS cybrid and Rieske KO viability enhancers – cell-based, MELAS cybrids, Rieske KO mouse fibroblasts, CellTiter-Glo, primary screen (AID 1508586;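 active = mean z-score across replicates of 1.96 or higher in either the MELAS or the Rieske mutant cell line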;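 note: z relative to plate mean and SD of compound and empty wells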); settings: low glucose
[4] = galactose survival enhancers in mitochondrial complex I cybrids – cell-based, galactose medium, ATP luminescence, primary screen (AID 1645843;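 active = z-score of at least 1.8 in each of two replicates, scored against plate mean and spread of sample wells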;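 note: positive z means more ATP and so rescue of galactose-driven cybrid death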); settings: complex I mutant cybrid cells, 72 h, stronger effect = higher value
[5] = compounds altering viability of human ES cells (AID 493140; call rule not given here;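 note: cells exposed to compounds for four days before counting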); settings: human embryonic stem cell survival screen; stronger effect = higher value
[6] = stronger effect = lower value, cell number ratio, induced over uninduced
[7] = measured here: relative caspase fold change +Dox/-Dox
[8] = measured here: total cells with miR-34 induction, stronger effect = lower value
[9] = measured here: total cells without miR-34 induction
[10] = MELAS cybrid survival, CellTiter-Glo 48 h, stronger effect = higher value
[11] = Rieske KO mouse fibroblast survival, CellTiter-Glo 72 h

Row | Compound | parasite load remaining [1] | viability [1] | fold change [2, 6] | fold change [2, 7] | cell count [2, 8] | cell count [2, 9] | z-score [3, 10] | z-score [3, 11] | z-score [4] | survival [5]
1 | CCCCCCCCCCCCCCCC(=O)O[C@@H]1[C@@H](O)[C@@H](O)[C@@H](C(NC(=O)[C@@H]2C[C@@H](CCC)CN2C)C(C)Cl)O[C@@H]1SC (stereo not given in full) | 67.8% (inactive) | 204% | 0.867 (inactive) | 1.18 | 9340 | 10800 | 0.27 (inactive) | -0.444 | 0.11 (inactive) | 
2 | CC1=C(CC(=O)O)c2cc(F)ccc2/C1=C/c1ccc(S(C)=O)cc1 (stereo not given) | 88.6% (inactive) and 52.4% (inactive) | 91.8% and 138% | 0.93 (inactive) | 1.38 | 9820 | 10600 | -0.379 (inactive) | -0.389 | 0.615 (inactive) | 19.2 (inactive)
3 | CC(=O)OC1C=C2C(Cl)=C[C@@H]3[C@H](CC[C@@]4(C)[C@H]3CC[C@]4(OC(C)=O)C(C)=O)[C@@]2(C)CC1 (stereo not given in full) | 9.03% (inactive) | 64% | 0.729 (inactive) | 1.61 | 7220 | 9910 | 0.137 (inactive) | 1.01 | 0.185 (inactive) | 
4 | CC1(C)C[C@H]1C(=O)N/C(=C\CCCCSC[C@@H](N)C(=O)O)C(=O)O | 23.2% (inactive) | 65% | 0.879 (inactive) | 0.978 | 9660 | 11000 | 0.461 (inactive) | 1.05 | 0.565 (inactive) | 
5 | CC(C)C[C@@H](NC(=O)[C@H](Cc1ccccc1)NC(=O)c1cnccn1)B(O)O | -0.325% (inactive) | 1% | 1.12 (inactive) | 1.54 | 1190 | 1060 | -1.11 (inactive) | 0.911 | -2.25 (inactive) | 
6 | CN1C[C@H](C(=O)N[C@]2(C)O[C@@]3(O)[C@@H]4CCCN4C(=O)[C@H](Cc4ccccc4)N3C2=O)CC2c3cccc4[nH]cc(c34)C[C@H]21 (stereo not given in full) | 81.9% (inactive) and 39.4% (inactive) | 69.3% and 96.5% | 0.973 (inactive) and 0.855 (inactive) | 1.1 and 1.21 | 7780 and 9120 | 8000 and 10700 | -0.956 (inactive) | -0.402 | 0.325 (inactive) | 
7 | CNC(=C[N+](=O)[O-])NCCSCc1csc(CN(C)C)n1 |  |  | 0.834 (inactive) and 1.04 (inactive) | 1.65 and 0.659 | 8750 and 8440 | 10500 and 8100 | -0.241 (inactive) | -0.0279 | 0.825 (inactive) | 4.67 (inactive)
8 | CC[C@H]1OC(=O)[C@H](C)[C@@H](O[C@H]2C[C@@](C)(OC)[C@@H](O)[C@H](C)O2)[C@H](C)[C@@H](O[C@@H]2O[C@H](C)C[C@H](N(C)C)[C@H]2O)C(C)(O)C[C@@H](C)CN(C)[C@H](C)[C@@H](O)[C@]1(C)O (stereo not given in full) | 18.4% (inactive) | 65.5% | 0.876 (inactive) | 1.13 | 9530 | 10900 | -0.337 (inactive) and 0.0634 (inactive) | -0.912 and -0.719 | 0.015 (inactive) | 
9 | C=C1CC[C@H](O)C/C1=C/C=C1\CCC[C@]2(C)[C@@H]([C@H](C)CCCC(C)(C)O)CC[C@@H]12 | 63.8% (inactive) | 110% | 1.02 (inactive) and 0.856 (inactive) | 1.06 and 1.42 | 6030 and 8450 | 5930 and 9870 | 0.872 (inactive) | 0.441 | -1.75 (inactive) | 84.6 (inactive)
10 | N.N.O=C(O)CO.[Pt] | 50.4% (inactive) | 108% | 0.961 (inactive) | 1.22 | 10100 | 10500 | -0.923 (inactive) | -1.2 | 0.195 (inactive) | 
11 | CC[C@]1(O)C[C@H]2CN(CCc3c([nH]c4ccccc34)[C@@](C(=O)OC)(c3cc4c(cc3OC)N(C)[C@H]3[C@@](O)(C(N)=O)[C@H](O)[C@]5(CC)C=CCN6CC[C@]43[C@@H]65)C2)C1 | 29.7% (inactive) | 79.5% | 1.02 (inactive) | 1.58 | 1810 | 1780 | -2.11 | 2.09 | -1.99 (inactive) | 
12 | CC(C)C[C@H](NC(=O)[C@@H](Cc1c[nH]c2ccccc12)NC(=O)[C@H](Cc1ccc(O)cc1)NC(=O)[C@H](CO)NC(=O)[C@H](Cc1c[nH]c2ccccc12)NC(=O)[C@H](Cc1cnc[nH]1)NC(=O)[C@@H]1CCC(=O)N1)C(=O)N[C@@H](CCCN=C(N)N)C(=O)N1CCC[C@H]1C(=O)NCC(N)=O | 20.9% (inactive) | 68.5% | 0.921 (inactive) | 1.16 | 9400 | 10200 | 0.161 (inactive) | -0.118 | 0.68 (inactive) | 
13 | CC(C)C[C@H](NC(=O)[C@@H](COC(C)(C)C)NC(=O)[C@H](Cc1ccc(O)cc1)NC(=O)[C@H](CO)NC(=O)[C@H](Cc1c[nH]c2ccccc12)NC(=O)[C@H](Cc1cnc[nH]1)NC(=O)[C@@H]1CCC(=O)N1)C(=O)N[C@@H](CCCN=C(N)N)C(=O)N1CCC[C@H]1C(=O)NNC(N)=O | 53.9% (inactive) | 102% | 0.891 (inactive) | 1.53 | 10600 | 11900 | -0.533 (inactive) | -0.444 | 0.71 (inactive) | 
14 | CCC(=O)OC(OP(=O)(CCCCc1ccccc1)CC(=O)N1C[C@H](C2CCCCC2)C[C@H]1C(=O)O)C(C)C (stereo not given in full) | 49.8% (inactive) | 108% | 0.948 (inactive) | 2.49 | 10100 | 10700 | 0.354 (inactive) and -0.69 (inactive) | -0.176 and -1.17 | 0.59 (inactive) | 
15 | CC(C)C[C@H]1C(=O)N2CCC[C@H]2[C@]2(O)O[C@](NC(=O)[C@@H]3C=C4c5cccc6[nH]c(Br)c(c56)CC4N(C)C3)(C(C)C)C(=O)N12 (stereo not given in full) | 20.7% (inactive) and 22.3% (inactive) | 50% and 138% | 0.897 (inactive) and 0.925 (inactive) | 1.56 and 1.14 | 7190 and 8820 | 8020 and 9530 | -0.909 (inactive) | 0.597 | 0.045 (inactive) | 
16 | CC(C)NC[C@@H](O)c1ccc(O)c(O)c1 | 67.9% (inactive) | 93.2% | 1.04 (inactive) and 0.887 (inactive) | 1.51 and 1.13 | 10500 and 9200 | 10100 and 10400 | 0.464 (inactive) | -0.759 | -1.29 (inactive) | 
